According to PubChem BioAssay AID952 (NMMLSC, 2007):
The campaign covered roughly 190,000 compounds. About 45 (0.02%) were called active. Only a sample is shown. Values without a mark were called inactive. No stated cut-off is given here; in the data, active means inhibition above about 40%.

Target: Bcl-2-like protein 2 (Homo sapiens) (UniProt Q92843)
Assay: Bcl-W/Bim complex disruptors – biochemical, multiplexed, bead-based flow cytometry, primary screen (AID 952);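 further: 0% = bound tracer without compound and 100% = peptide blocker; higher means less fluorescent Bim peptide bound to Bcl-W beads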
Conditions: Bim peptide-Bcl-W binding, at 10 µM, stronger effect = higher value

Chain of Bcl-2-like protein 2 (Homo sapiens) (Q92843 whole entry, looked up): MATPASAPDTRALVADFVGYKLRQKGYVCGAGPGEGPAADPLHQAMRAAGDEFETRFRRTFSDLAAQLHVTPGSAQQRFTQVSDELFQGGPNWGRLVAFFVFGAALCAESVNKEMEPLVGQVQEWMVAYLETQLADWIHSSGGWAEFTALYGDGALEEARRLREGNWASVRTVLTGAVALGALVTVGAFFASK

Row | SMILES | inhibition [%]
1 | CCOC(=O)NN1C(=O)c2ccccc2NC1c1cccc(O)c1 (centres undefined) | 0
2 | CCOC(=O)c1c(/N=C/C2C(=O)CC(C)(C)CC2=O)sc(C)c1C | 2
3 | COc1ccc(Cl)cc1C(=O)NNC(=S)NC1CCCC1 | 1
4 | Cc1cc(N2CCOCC2)nc(-c2ccc(Br)cc2)n1 | -3
5 | OCC(O)CN(c1ccccc1)c1ccccc1 (centres undefined) | -1
6 | O=C(CNC1CCCCC1)NCC1(c2ccccc2)CCCC1 | 0
7 | COCCn1c(Cc2cccn2C)nnc1SCC(=O)Nc1nccs1 | 2
8 | COc1cc(CNC2CCCC2)c(Br)cc1OCc1ccccc1 | -3
9 | O=C(NCCN1CCOCC1)c1cc(Sc2cccc(Cl)c2)nc2ccccc12 | -3
10 | CCN1CCN(CC(=O)c2cc(OC)c(OC)c(OC)c2)CC1 | -1
11 | O=C(Cc1ccc(F)cc1)N1CCN=C1SCc1cccc([N+](=O)[O-])c1 | -1
12 | CCN(CC)CCNS(=O)(=O)c1ccc(/C=C/C(=O)O)cc1 | -2
13 | C=CCc1ccc(OCC(O)CN2CCN(Cc3ccccc3)CC2)c(OC)c1 (centres undefined) | -2
14 | Cn1c(N)c(C(=O)COC(=O)c2cnc(Cl)c(Cl)c2)c(=O)n(C)c1=O | 0
15 | Cc1ccc(NC(=O)CSc2nnc(CNC(=O)c3ccccc3F)o2)cc1 | 2
16 | O=[N+]([O-])c1ccc(N2CCNCC2)cc1NCc1cccnc1 | 0
17 | CCOC(=O)c1cc(-c2ccc(F)cc2)n(CC(=O)NCc2ccccn2)c1C | 0
18 | CCOC(=O)N1CCN(CCC(=O)Nc2cc(OC)ccc2OC)CC1 | 1
19 | C=CCNC(=O)COC(=O)c1ccccc1C(=O)N(C)C1CCCCC1 | 0
20 | COc1ccccc1N1CCN(C(=O)C(=O)N/N=C/c2ccccc2F)CC1 | -3

Row | SMILES | inhibition [%]
21 | COc1ccc(C(=O)CSc2nc(C)cc(C)n2)cc1[N+](=O)[O-] | -1
22 | CC(C)Oc1ccc(Cc2n[nH]c(=S)n2Cc2ccccc2)cc1Cl | -7
23 | CC1CCCN(CC(O)COCc2ccccc2)C1 (centres undefined) | 1
24 | CCCC(NC(=O)c1ccco1)c1nc2ccccc2[nH]1 (centres undefined) | -5
25 | C=CCn1c(SCc2cccc(F)c2)nc2cc(C(=O)N3CCC(C(N)=O)CC3)ccc2c1=O | -2
26 | CN(CCOc1ccccc1)Cc1nc2cc(Cl)ccc2c(=O)[nH]1 | 0
27 | CC1CC(C)CN(S(=O)(=O)c2ccc(C(=O)NN3CCOCC3)cc2)C1 (centres undefined) | 1
28 | COc1ccc2c(c1)C(SCC(=O)NCc1ccccc1)CC(C)(C)O2 (centres undefined) | -4
29 | COC(=O)CCNC(=O)c1ccc2[nH]c(C)c(C)c2c1 | 1
30 | Cc1ccc(NC(=O)CSc2nnc(COc3ccccc3C)o2)cc1 | -1
31 | COC(=O)CC(=O)N1CCN(c2ccc(Cl)c(Cl)c2)CC1 | 4
32 | CSCc1ccc(C(=O)Nc2cc(C)cc(C)c2)cc1 | -5
33 | CCN1CCN(CC(=O)Nc2sc3c(c2C#N)CCC3)CC1 | 3
34 | CCOc1cnc(C(=O)NNC(=O)c2ccccc2Br)o1 | 0
35 | COc1ccc(-c2csc(NC(=O)COC(=O)c3ccc(Br)o3)n2)cc1 | -1
36 | O=C(CCSc1ccccc1)N1CCN(c2ccccc2F)CC1 | -2
37 | O=C(CCCc1ccccc1)NCc1ccccc1 | -1
38 | COc1cc(/C=C/C2=CC(C)(C)NC(=S)N2)cc(OC)c1OC | 0
39 | CCCCN(CC)C(=O)c1ccccc1Oc1ccccc1 | -2
